Assay outcomes as filed in PubChem.
PTHR1 ag: qHTS for PTHR1 Agonists: Primary Screen. HEK293 GP2 PTHR1 cells, GloSensor cAMP luminescence, 1 h. Potency, µM (series often up to 115 µM), most hits filed as activators. 410,000 tested, 0.075% active; note: nearly all actives have a fitted effect of over 55% in size
Target sequence (Q03431 whole entry, looked up): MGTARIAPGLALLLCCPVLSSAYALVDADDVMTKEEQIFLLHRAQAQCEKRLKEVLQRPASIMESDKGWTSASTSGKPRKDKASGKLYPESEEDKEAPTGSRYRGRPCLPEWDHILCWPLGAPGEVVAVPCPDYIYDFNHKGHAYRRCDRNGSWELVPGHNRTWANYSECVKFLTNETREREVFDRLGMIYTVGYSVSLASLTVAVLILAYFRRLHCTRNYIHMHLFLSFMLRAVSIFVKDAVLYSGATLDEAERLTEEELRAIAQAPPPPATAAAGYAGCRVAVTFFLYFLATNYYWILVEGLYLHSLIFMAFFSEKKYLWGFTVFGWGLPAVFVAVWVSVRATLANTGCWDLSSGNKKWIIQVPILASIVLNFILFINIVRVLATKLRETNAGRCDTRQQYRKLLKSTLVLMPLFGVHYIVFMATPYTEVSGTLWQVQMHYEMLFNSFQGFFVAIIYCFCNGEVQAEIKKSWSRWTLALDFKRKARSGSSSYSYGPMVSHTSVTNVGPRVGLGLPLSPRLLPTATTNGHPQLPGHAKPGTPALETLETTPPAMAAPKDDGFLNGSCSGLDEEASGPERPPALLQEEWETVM
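HEK-293-derived GP2 cells expressing PTHR1 and a GloSensor cAMP reporter, 3,000/well, plated overnight, given luciferin plus IBMX (each 0.5 mM as added) for 1 h at 37 °C, then compound for 1 h at 37 °C. Luminescence was read after 15 min at room temperature.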
B2AR arrestin: qHTS assay of beta-arrestin-biased ligands of beta2-adrenergic receptor; Beta-2 adrenergic receptor (Homo sapiens), P07550; beta-arrestin recruitment to beta2AR, cell-based reporter; Potency, µM (series often up to 46.1 µM), most hits filed as activators; 330,000 tested, 0.02% active; AID 492947, 2010; note: nearly all actives have a fitted effect of over 65% in size
DRD3 agonist: qHTS of D3 Dopamine Receptor Agonist: qHTS; D3R DiscoveRx beta-arrestin cells, luminescence, 90 min; max activation, %; 410,000 tested, 0.58% active; in the data active = max activation above about 30%
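Agonist-mode cell screen: cells plated at 1500/well and incubated overnight at 37 °C, then exposed to library compounds for 90 min at 37 °C. Detection reagent was added for 30–60 min at room temperature, and luminescence was read.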
D3 antag: qHTS of D3 Dopamine Receptor Antagonist: qHTS; D3R cells, DiscoveRx beta-arrestin luminescence, antagonist mode; hits give low values; 360,000 tested, 2.5% active; max response, negative = inhibition, %; in the data active = max response below about -50%; inconclusive = no clear call, values can overlap the other calls
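Cells expressing the human receptor were seeded at 1500 cells/well, incubated overnight at 37 degrees C in 5% CO2, then exposed to library compounds with dopamine controls for 90 minutes at 37 degrees C before luminescent detection.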
BRCA1 expr act: qHTS Assay to Identify Small Molecule Activators of BRCA1 Expression; MCF7-BRCA1-FFLuc reporter, luminescence, 48 h; response scale: scaled: vehicle 0%, 10 µM genistein 100%; Potency, µM (series often up to 46.1 µM), hits mostly activators; 380,000 tested, 1.1% active; AID 624202, 2012; note: nearly all actives have a fitted effect of over 80% in size
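Using MCF7 cells harboring a BRCA1 firefly luciferase reporter, plated 2 h before compound pinning, the screen measured luminescence after 48 h incubation. Responses were normalized to DMSO and 10 microM genistein, then fitted for concentration-effect.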
RGS4 inh: Inhibitors of Regulator of G Protein Signaling (RGS) 4: qHTS; 390,000 tested, 0.039% active; Potency, µM (doses to about 114 µM), most hits filed as inhibitors; Transcreener GDP fluorescence polarization, RGS4-accelerated GTP hydrolysis; note: nearly all actives have a fitted effect of over 75% in size
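MLSMR compounds (23 nl, pin-transferred) preincubated 10 min at room temperature with a 500nM (2x) first reagent, then RGS4 at 900nM (2x) plus Transcreener GDP mix added; fluorescence polarization (620/688 nm) read before and after 90 min at 30 °C.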
Numbers stand for hits; 0 = inactive; ? = inconclusive; - = no result given; [ ] = another dose, or the depositor's remark. Only some compounds are listed: those with a hit (about 3.7% of all), similar ones and a draw of the others. Unless noted, calls come from the whole dose curve; as a rule, active = well fitted curve in the direction sought with a large enough effect; inconclusive = small, poorly fitted or top-dose-only effect, or another doubt; inactive = no such curve, though single readings can be large; an effect the other way counts as inactive or inconclusive.

SMILES	PTHR1 ag	B2AR arrestin	DRD3 agonist	D3 antag	BRCA1 expr act	RGS4 inh
COC(=O)c1sc(NC(=O)c2cc(-c3ccccc3)nc3ccccc23)c(C#N)c1C	0	0	0	0	0	0[11.4 µM]
C[C@]1(CC/C(=C/CO)CO)[C@H](CO)CC[C@@]23COC(=O)C2=CCC[C@@H]31	0	0	0	0	0	0
CC(C)n1cc(CN2CCC(n3nccc3NC(=O)Cc3ccccc3)CC2)cn1	0	0	0	0	0	0
Fc1ccc(Nc2ccc(-c3ccc(F)cc3)nn2)cc1	0	0	0	0	5.62µM	0
COc1cccc(CNC(=O)c2cc(S(=O)(=O)N3CCCCC3)c[nH]2)c1	0	0	0	0	0	0
Cc1c(Cl)cccc1Nc1nc(N)nc(CN2CCc3ccccc3C2)n1	0	0	0	-64	0	0
O=C1Nc2ccc(F)cc2C12Nc1ccccc1-c1nnc(SCc3ccccc3)nc1O2 (stereo not given)	0	0	0	-81	0	0
O=C(Nc1ccc(F)cc1)c1ccccc1	0	0	0	?	11µM	0
COC(=O)N/N=C/c1cccc([N+](=O)[O-])c1	0	0	0	0	0	0
COc1ccc(C(c2nnnn2C2CCCCC2)N2CCN(C/C=C/c3ccccc3)CC2)cc1 (stereo not given)	0	-	0	-84	0	-
COC(=O)Nc1nnc(/C=C/c2ccc(OC)cc2)s1	0	0	0	0	11µM	0
COc1cccc(C2C(C(=O)Nc3ccc(Cl)cc3)=C(C)Nc3c(C(=O)Nc4ccccc4)cnn32)c1OC (stereo not given)	0	-	0	-	-	0
COc1ccccc1NC(=O)NCC1(N(C)C)CCCCC1	0	0	0	-81.8	0	0
CC(O)CNCCCOc1cccc(Oc2ccccc2)c1 (stereo not given)	0	0	0	?	0	0
COc1ccc(C(=O)Nc2nnc(-c3ccccc3)s2)cc1	0	0	0	0	7.1µM	0
Cc1cc(C)c(OCC(O)CN2CCN(c3ccccn3)CC2)c(C)c1 (stereo not given)	0	0	106	0	0	0
CCN(CC)CCOc1ccc(Cc2ccccc2)cc1	-	-	0	-	-	0
O=C(NC(=S)NC1CCCCC1)c1ccc(F)cc1	0	0	0	0	11.2µM	0
CC1CCCCN1C(=O)CSc1nnc(-c2ccccc2F)o1 (stereo not given)	0	0	0	0	3.16µM	0
Fc1cccc(/C=N/Nc2ccccn2)c1	0	0	0	0	7.94µM	0
Cc1ccc(O)c(NC(=S)NC(=O)Cc2ccc(Cl)cc2)c1	0	0	0	?	0	0
CC(=O)N(O)c1ccc(/C=C2\C=Cc3ccccc32)cc1	-	-	-	-	0	-
Nc1ccccc1-c1nc2ccccc2[nH]1	0	0	0	0	?	0
CN1CCCC(C)(C(=O)Nc2ccc3scnc3c2)C1 (stereo not given)	0	-	0	0	0	-
CC(=O)c1cccc(NC(=O)COC(=O)c2ccc(S(C)(=O)=O)c([N+](=O)[O-])c2)c1	0	0	0	?	0	0
SMILES	PTHR1 ag	B2AR arrestin	DRD3 agonist	D3 antag	BRCA1 expr act	RGS4 inh
CCOC(=O)CCCCCC(=O)Nc1ccc2c(c1)C(=O)N([C@H](C)CO)C[C@@H](C)[C@H](CN(C)S(=O)(=O)c1cn(C)cn1)O2	0	0	47	0	0	0
NC(=O)c1c(-c2cccs2)csc1N	0	0	0	-54	0	?
CC12CC3(C)CC(C)(C1)CC(C(=O)NCCc1ccc(S(N)(=O)=O)cc1)(C2)C3	0	0	0	0	0	0
COC(=O)CCn1nc(-c2ccc(C)cc2)c2ccccc2c1=O	0	0	0	0	0	0
CN(C)c1nc(C=C(C#N)C#N)c(Cl)n1-c1ccc(F)cc1	0	0	0	-64	0	0
COc1cc(C)ccc1OCCOCCN(C)Cc1ccccc1	0	0	0	?	0	0
CC(C)C[C@@H](CNCC(=O)[C@H](CC(C)C)NC(=O)c1[nH]cnc1C(=O)N[C@H](CN)CC(C)C)NC(=O)c1nc[nH]c1C(=O)N[C@@H](CC(=O)O)C(=O)O	0	-	0	0	0	0
Cc1csc2c(NC3CCN(Cc4ccccc4)CC3)ncnc12	0	0	0	-81	0	0
CC(=O)N1Cc2cc(C(=O)NCC(F)(F)F)nc(-c3cccc(-c4cc5ccccc5o4)c3)c2[C@@H]1CCO	0	-	55	0	0	-
C=C1C[C@@]23CC[C@H]4[C@@](C)(CCC[C@@]4(C)C(=O)OC4OC(CO)C(O)C(O)C4O)[C@@H]2CC[C@]1(OC1OC(CO)C(O)C(O)C1OC1OC(CO)C(O)C(O)C1O)C3 (stereo not given in full)	-	-	-	-	-	0
COc1ccc(C(=O)Nc2ccc(O)c3ccccc23)cc1	0	-	0	0	0	?
O=C(CSc1nc2ccccc2n1S(=O)(=O)c1ccccc1)N1CCCCC1	0	0	0	?	14µM	0
CNC(=O)CN(CCN(CCN(CC(=O)[O-])CC(=O)NC)CC(=O)[O-])CC(=O)[O-].O.[Gd+3]	-	-	0	-	-	-
Cc1ccccc1S(=O)Cc1ccc(C(=O)NCc2ccccc2Cl)o1 (stereo not given)	0	-	0	-	0	0
CCC(=O)N1CCc2cc(S(=O)(=O)NCCC(=O)Nc3cc(C)ccc3OC)ccc21	0	-	0	-	-	0
O=C(CSc1nnc(-c2ccccc2)o1)N1CCCC1	0	0	0	0	0	0
CCC(=O)N1CCCC1(C)C(=O)Nc1ccc2scnc2c1 (stereo not given)	0	-	0	0	0	-
Cc1[nH]n(-c2cccc(Cl)c2)c(=O)c1C=NCC(C)C	0	0	0	0	10µM	0
Nc1nc2cc(Cl)c(Br)cc2o1	0	-	0	0	0	0
O=C(NC(Cc1ccccc1)c1nc2ccccc2[nH]1)c1ccc(Cl)c([N+](=O)[O-])c1 (stereo not given)	0	0	0	-62.7	0	0
CC(C)(C)Cc1nnc(NC(=O)c2ccc([N+](=O)[O-])cc2)s1	0	0	0	0	5.6µM	0
COc1ccccc1N1CCN(c2ccc(=O)n(CC(=O)Nc3ccc(F)c(F)c3)n2)CC1	0	-	0	-	-	0
Cc1c(C2=CCN(S(=O)(=O)c3ccc(Br)cc3)CC2)c2ccccc2n1CC(=O)N1CCCC1	0	-	0	-	-	0
COc1cc(OC)c2c(-c3ccccc3)cc(=O)oc2c1C(CC(=O)N1CCN(c2ccccc2)CC1)c1ccc(N(C)C)cc1 (stereo not given)	0	0	0	?	0	0
C=CCOC1=CS(=O)(=O)N(Cc2ccc(Br)cc2)c2ccc(Br)cc21	0	0	41.6	0	0	?
